# In PubChem BioAssay (NCATS):
# Records with an inconclusive call do not appear. A call without a number means that no potency is given here. Unmarked numbers belong to inactive results. Active and inactive are the calls of the source. Calls come from the whole dose curve; as a rule, active = well fitted curve in the direction sought with a large enough effect; inconclusive = small, poorly fitted or top-dose-only effect, or another doubt; inactive = no such curve, though single readings can be large; an effect the other way counts as inactive or inconclusive.
# How the values were obtained:
# [1] = U-118MG Cancer Cell Toxicity qHTS against the NCATS CANVASS Library (AID 1347351); note: potency is the fitted concentration of half-maximal effect
# Method in brief: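 Per well, 1000 cells; exposure 72 h with compound at 11 final concentrations; readout CellTiter-Glo luminescence.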
# [2] = A2780 Cisplatin Sensitive Ovarian Cancer Cell Toxicity qHTS against the NCATS CANVASS Library (AID 1347353); note: nearly all actives have a fitted effect of over 60% in size; note: potency is the fitted concentration of half-maximal effect
# Method in brief: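 750 cells/well, 4 h settle; 11-pt cpd titration; 72 h, 37 °C, 5% CO2; ATPLite 10 min RT; luminescence read.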
# [3] = UWB1.289-WTBRCA1 Cancer Cell Toxicity qHTS against the NCATS CANVASS Library (AID 1347354); note: potency is the fitted concentration of half-maximal effect
# Method in brief: (§1)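 1000 cells/well, 4 h pre-incubation 37 °C/5% CO2; 11-pnt titration; 72 h; CellTiter-Glo 15 min RT, luminescence.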
# [4] = HEK-293 Cancer Cell Toxicity qHTS against the NCATS CANVASS Library (AID 1347355); note: nearly all actives have a fitted effect of over 65% in size; note: potency is the fitted concentration of half-maximal effect; for outcome: series mostly up to about 46 µM
# Method in brief: as §1
# [5] = HPAF-II 24hr Apoptosis Induction qHTS against the NCATS CANVASS Library (AID 1347356)
# Method in brief: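 500 HPAF-II cells/well; compounds in 11-pnt qHTS; 24 h, 37 C/5% CO2; Caspase-Glo 3/7 added, 15 min RT dark; luminescence read. Doxorubicin control.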
# [6] = tested on: NAD(P)H diaphorase (Clostridium kluyveri); experiment: Diaphorse counterscreen qHTS: Assay Interference Panel against the NCATS CANVASS Library (AID 1347362)
# Method in brief: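 Clostridium kluyveri diaphorase in PBS with 0.01% Tween-20 was preincubated 15 min at room temperature in the dark with compounds (11-point series). Resorufin fluorescence (ex 525/20, em 598/25) was read 5 min after adding resazurin/NADH.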
# [7] = KB-8-5-11 Cancer Cell Toxicity qHTS against the NCATS CANVASS Library (AID 1347364); note: nearly all actives have a fitted effect of over 75% in size; note: potency is the fitted concentration of half-maximal effect
# Method in brief: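 CellTiter-Glo luminescence after 72 h exposure; 500 KB-8-5-11 cells/well, DMEM/10% FBS, 37C, 5% CO2; compounds in 11-pt qHTS. Follow-up confirmation included medium with 1uM tariquidar.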
# [8] = SDT Cancer Cell Toxicity qHTS against the NCATS CANVASS Library (AID 1347365); note: nearly all actives have a fitted effect of over 60% in size; note: potency is the fitted concentration of half-maximal effect
# Method in brief: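 Luminescent ATP read-out (CellTiterGlo) after 72 hr compound exposure of dog glioma SDT cells, 500 per well. Eleven-point titrations; bortezomib titration run alongside as control.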
# [9] = qHTS for ATAD5 Antagonist screened against the NCATS CANVASS Library (AID 1347370); note: nearly all actives have a fitted effect of over 65% in size; note: potency is the fitted concentration of half-maximal effect
# Method in brief: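 HEK293T-ATAD5 luc reporter, 2000 cells/well; 5hr attach; cpd + 10 uM 5-FUrd; 16hr 37C, 5% CO2. Readouts: CellTiter-Fluor fluorescence (1hr), then Amplite luciferase luminescence (30min RT).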
# [10] = target: Nuclear receptor subfamily 1 group I member 3 (Homo sapiens) (UniProt Q14994); experiment: qHTS for Constitutive Androstane Receptor (CAR) Antagonist screened against the NCATS CANVASS Library (AID 1347372); note: potency is the fitted concentration of half-maximal effect
# Method in brief: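 Cells were seeded and left 4hr to attach, then received compound at 11 concentrations and 50 nM CITCO. Following 24hr incubation, fluorescence viability and luciferase luminescence were read sequentially.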
# [11] = qHTS for Hypoxia signaling pathway (HIF-1) agonists against the NCATS CANVASS Library (AID 1347375); note: potency is the fitted concentration of half-maximal effect
# Method in brief: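 Read-out: beta-lactamase FRET (CCF4-AM, ex 405, em 460 and 530 nm) after 2 h at room temperature. ME-180 cells stably carrying HRE-bla were treated 17 h at 37C with compounds in an 11-point concentration series.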
# [12] = DH5-alpha competent E. coli microbial cell viability qHTS against the NCATS CANVASS Library (AID 1347377); settings: outcome: dose series up to 46.1 µM unless noted
# Method in brief: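 Luminescent ATP read-out (BacTiter-Glo, 20 min RT) after overnight 37C culture of DH5-alpha E. coli with compounds; daunomycin control at 0.2 nM–9.2 uM final.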
# [13] = qHTS for H2AX Agonists against the NCATS CANVASS Library (AID 1347378);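 note: phospho-H2AX S139 level in CHO-K1 lysates by TR-FRET emission ratio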; note: potency is the fitted concentration of half-maximal effect
# Method in brief: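 Following overnight seeding, CHO-K1 cells are incubated with a concentration series of compound for 3 hr at 37C (final DMSO 0.76%). Cells are then lysed, detection antibodies added, and emission ratio 665/620 nm recorded after 24 hr at room temperature.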
# [14] = Cytotoxicity qHTS for assessment of Hepg2 cells membrane integrity screened against the NCATS CANVASS Library (AID 1347387)
# Method in brief: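 LDH release read by fluorescence (560 nm ex/590 nm em) after CytoTox-ONE addition and 10 min RT; signal tracks lysed cells. HepG2, 2000 cells/well, plated overnight; compound 5 hr, 37C, 5% CO2, final 0.59 nM - 46 uM, 11 points.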
# [15] = qHTS for Activators of p53 Stress Response Pathway screened against the NCATS CANVASS Library (AID 1347388)
# Method in brief: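 p53RE-bla HCT-116 cells (4000/well) were plated 5 h at 37C, exposed to compounds for 16 h at 37C over an 11-point concentration series, then loaded with CCF4 for 2 h at room temperature; 460/530 nm emission ratio read.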
# [16] = qHTS assay for small molecule disruptors of mitochondrial membrane potential screened against the NCATS CANVASS Library (AID 1347389); note: nearly all actives have a fitted effect of over 60% in size; note: potency is the fitted concentration of half-maximal effect
# Method in brief: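 Red/green fluorescence ratio read-out: J-aggregates ex 540/em 590 nm, monomers ex 490/em 535 nm. HepG2, 1 hr compound treatment, then 30 min Mito-MPS dye at 37C. 11-pt qHTS concentration series.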
# [17] = qHTS for activators of dead-cell proteases activity screened against the NCATS CANVASS Library (AID 1347392);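 note: luminescence from protease leaking out of membrane-damaged cells cleaving impermeant substrate; rising signal means more cytotoxicity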
# Method in brief: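 Cytotoxicity in HepG2 cells was assessed by released protease cleaving AAF-aminoluciferin, with luminescence as signal. Exposure lasted 5 h at 37C across an 11-point series.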
# [18] = qHTS for inhibitors of ER calcium dysfunction: SERCaMP assay screened against the NCATS CANVASS Library (AID 1347393);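 note: series mostly up to about 77 µM; lower secreted reporter signal means inhibitor of ER calcium depletion; nearly all actives have a fitted effect of over 40% in size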
# Method in brief: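 qHTS in SH-SY5Y reporter cells: 16 h compound pretreatment, 4 h thapsigargin, then secreted Gaussia luciferase measured by luminescence.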
# [19] = Redox Reaction Profiling qHTS: Assay Interference Panel against the NCATS CANVASS Library (AID 1347401); note: potency is the fitted concentration of half-maximal effect
# Method in brief: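 Quantitative HTS over an 11-point series was run in HEPES pH 7.3 with 50 mM NaCl, 200 uM DTT and 5 uM resazurin. Initial and 15-min resorufin fluorescence readings were taken.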
# [20] = Secretion counterscreen for inhibitors of the SERCaMP assay screened against the NCATS CANVASS Library (AID 1347390);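 note: light from luciferase secreted into medium read as a measure of general secretion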; note: potency is the fitted concentration of half-maximal effect
# Method in brief: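 Counterscreen identifying compounds that disrupt secretion, using SH-SY5Y cells with a constitutively secreted Gaussia luciferase reporter. A 20 h compound exposure (top 77 uM) precedes luminescent detection with coelenterazine.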
# Chain of Nuclear receptor subfamily 1 group I member 3 (Homo sapiens) (Q14994 whole entry, looked up): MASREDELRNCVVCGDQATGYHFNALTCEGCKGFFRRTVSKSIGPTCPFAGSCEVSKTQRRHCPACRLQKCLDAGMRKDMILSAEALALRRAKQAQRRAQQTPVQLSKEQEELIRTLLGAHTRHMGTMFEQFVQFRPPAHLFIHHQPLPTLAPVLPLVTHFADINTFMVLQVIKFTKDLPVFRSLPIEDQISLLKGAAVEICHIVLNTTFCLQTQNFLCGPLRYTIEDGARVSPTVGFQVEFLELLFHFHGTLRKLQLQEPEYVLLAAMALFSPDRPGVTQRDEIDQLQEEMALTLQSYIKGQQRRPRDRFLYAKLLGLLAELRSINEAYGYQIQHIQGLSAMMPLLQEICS
Structure (SMILES),Potency [1],Potency [2],Potency [3],Potency [4],outcome [5],Potency [6],Potency [7],Potency [8],Potency [9],Potency [10],Potency [11],outcome [12],Potency [13],outcome [14],Potency [15],Potency [16],Potency [17],Potency [18],Potency [19],Potency [20]
O=c1cc(-c2ccc(O)cc2)oc2c([C@@H]3OC(CO)[C@H](O)[C@@H](O)[C@H]3O)c(O)cc(O)c12 (some centres not stated),inactive,inactive,inactive,inactive,inactive,inactive,inactive,inactive,inactive,inactive,inactive,inactive,inactive,inactive,inactive,inactive,inactive,inactive,inactive,–
CN1C(=O)[C@]23SS[C@@]1(C)C(=O)N2[C@H]1Nc2ccccc2[C@]1(c1c[nH]c2ccccc12)[C@@H]3O,–,0.132 µM (active),–,0.743 µM (active),–,–,2.35 µM (active),0.743 µM (active),4.67 µM (active),10.5 µM (active),inactive,inactive,21.7 µM (active),inactive,–,–,inactive,inactive,24.1 µM (active),1.72 µM (active)
CN1CC[C@]2(c3cccc4c3N[C@@H]3N(C)CC[C@]43[C@@]34CCN(C)[C@@H]3Nc3c([C@]56CCN(C)[C@H]5Nc5ccccc56)cccc34)c3ccccc3N[C@H]12,6.68 µM (active),9.35 µM (active),10.6 µM (active),2.96 µM (active),inactive,inactive,9.35 µM (active),1.32 µM (active),9.33 µM (active),26.3 µM (active),9.41 µM (active),–,13.7 µM (active),–,–,inactive,–,inactive,inactive,–
CC(C)=CCC[C@@H](C)[C@@H]1CC[C@@]2(C)C[C@H]3C(C)=CC(=O)[C@@H]3/C(C=O)=C\C[C@H]12,7.49 µM (active),3.72 µM (active),10.6 µM (active),9.35 µM (active),–,inactive,10.5 µM (active),–,–,–,–,inactive,inactive,inactive,–,–,inactive,inactive,–,–
C[C@@]12CCC[C@@](C)(C(=O)O)[C@H]1CC[C@]13C[C@H]4C[C@H](O[C@@]4(C)C1)[C@H]32,inactive,inactive,–,inactive,inactive,inactive,inactive,inactive,inactive,inactive,inactive,inactive,inactive,inactive,inactive,inactive,inactive,inactive,inactive,inactive
C=C[C@@]1(C)CC[C@@H]([C@H](C)C(=O)/C=C/C(C)C)O1,inactive,inactive,inactive,inactive,inactive,inactive,inactive,inactive,inactive,inactive,inactive,inactive,inactive,inactive,inactive,inactive,inactive,–,inactive,inactive
CCC1=C2CCCN3C(=O)O[C@H]([C@H]1OC(C)=O)[C@H]23,inactive,inactive,inactive,inactive,inactive,inactive,inactive,inactive,inactive,inactive,inactive,inactive,inactive,inactive,inactive,inactive,inactive,inactive,inactive,inactive
C=C1C[C@@]23C=CC(=O)[C@@](C)(CCC(=O)Nc4c(OC5O[C@H](CO)[C@@H](O)[C@H](O)[C@H]5O)ccc(C(=O)O)c4O)C2C[C@@H]1CC3 (some centres not stated),inactive,inactive,inactive,inactive,inactive,inactive,inactive,inactive,inactive,inactive,inactive,–,inactive,inactive,inactive,inactive,inactive,inactive,–,inactive
CCCCCCCCC[C@@H]1C[C@@H]2CC[C@H]3[C@@H](C(=O)OCCCCN=C(N)N)[C@@H](C)N=C(N1)N23,11.6 µM (active),–,–,11.5 µM (active),inactive,inactive,–,2.58 µM (active),inactive,–,–,–,–,inactive,inactive,inactive,inactive,inactive,inactive,inactive
CCC[C@@H](C)/C=C(\C)[C@H](O)[C@H](C)/C=C/CC[C@@H](O)[C@H](C)[C@H](O)[C@H](C)[C@H](O)[C@H](C)[C@H]1O[C@H]([C@H](C)C(=O)O)CC[C@@H]1C,16.8 µM (active),–,13.3 µM (active),14.8 µM (active),inactive,inactive,11.8 µM (active),9.35 µM (active),–,–,–,–,inactive,–,–,20.9 µM (active),–,inactive,inactive,38.4 µM (active)
C=C(NC(=O)c1csc(-c2nc3c(cc2O)-c2nc(cs2)C(=O)NC(C(C)O)C(=O)N/C(=C(\C)O)c2nc(cs2)C(=O)NC2c4nc(cs4)C(=O)NC(COC(=O)c4c5c6c(cccc6n4O)COC(=O)[C@@H](OC4C[C@](C)(O)[C@H](N(C)C)[C@H](C)O4)C2OC5)c2nc-3cs2)n1)C(N)=O (some centres not stated),inactive,inactive,inactive,–,inactive,inactive,inactive,–,inactive,inactive,–,inactive,inactive,inactive,–,–,inactive,–,–,–
